# According to PubChem BioAssay AID1533 (PCMD, 2009):
# Out of some 160,000 compounds screened, about 45 (0.03%) were called active. The full list was thinned out, with actives kept by preference. A number with no mark means an inactive call. Rule as the data show it: active = inhibition mostly above about 34% (no sharp cut-off); inconclusive = no clear call, values can overlap the other calls; inactive = mostly below about 22%.
# Molecular target: dTDP-4-dehydrorhamnose reductase (Mycobacterium tuberculosis (strain ATCC 25618 / H37Rv)) + dTDP-4-dehydrorhamnose 3,5-epimerase (Mycobacterium tuberculosis (strain ATCC 25618 / H37Rv)) (UniProt P9WH09+P9WH11)
# Assay: M. tuberculosis RmlC/RmlD coupled enzyme inhibitors, primary screen, biochemical, compound mixtures, 384-well, from 1536-well plates (AID 1533)
# Details: RmlC+RmlD coupled enzyme assay, percent inhibition; primary screen in compound mixtures; at 3.6 µM; stronger effect = higher value
# Chain of dTDP-4-dehydrorhamnose reductase (Mycobacterium tuberculosis (strain ATCC 25618 / H37Rv)) + dTDP-4-dehydrorhamnose 3,5-epimerase (Mycobacterium tuberculosis (strain ATCC 25618 / H37Rv)) (P9WH09 whole entry, looked up): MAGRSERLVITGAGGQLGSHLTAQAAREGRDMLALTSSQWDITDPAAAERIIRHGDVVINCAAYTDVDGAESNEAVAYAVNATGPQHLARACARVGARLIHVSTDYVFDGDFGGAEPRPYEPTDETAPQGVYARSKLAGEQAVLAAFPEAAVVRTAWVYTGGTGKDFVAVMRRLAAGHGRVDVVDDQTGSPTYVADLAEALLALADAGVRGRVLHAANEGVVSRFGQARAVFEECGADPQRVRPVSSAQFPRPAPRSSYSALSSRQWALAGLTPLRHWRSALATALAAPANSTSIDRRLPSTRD
# Chain of dTDP-4-dehydrorhamnose reductase (Mycobacterium tuberculosis (strain ATCC 25618 / H37Rv)) + dTDP-4-dehydrorhamnose 3,5-epimerase (Mycobacterium tuberculosis (strain ATCC 25618 / H37Rv)) (P9WH11 whole entry, looked up): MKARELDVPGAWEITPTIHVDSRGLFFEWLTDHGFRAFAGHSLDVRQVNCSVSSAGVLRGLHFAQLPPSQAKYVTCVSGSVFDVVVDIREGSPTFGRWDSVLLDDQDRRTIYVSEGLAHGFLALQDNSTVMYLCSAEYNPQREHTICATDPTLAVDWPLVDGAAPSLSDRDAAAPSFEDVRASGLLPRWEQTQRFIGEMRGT
row,SMILES,inhibition [%]
1,CC(C)c1nc(SCC(=O)NC(=O)NC(C)(C)C)n[nH]1,-8.54
2,CCN1CCc2nc(NC(=O)c3cc(F)c(F)cc3Cl)sc2C1,-6.97
3,S=c1[nH]nc(Nc2ccccc2)s1,-6.55
4,Cn1c(SCC(=O)Nc2ccc(Cl)cc2)nc(O)cc1=O,3.67
5,CCOc1ccc2nc(NCCNC(=O)C(C)(C)C)c(C)cc2c1,-1
6,CN(C)c1ccc(NC(=O)CSc2n[nH]c(-c3ccco3)n2)cc1,-3.13
7,CCc1ccc(-n2c(SCc3cc(=O)n4cc(Br)ccc4n3)nc3[nH]ncc3c2=O)cc1,-10.8
8,O=C(COC(=O)c1ccc(Cl)nc1)NCc1cccs1,-9.13
9,Cc1c(-c2cccc(Cl)c2)nc2ccccc2c1C(=O)OCC(=O)N(C)C1CCS(=O)(=O)C1 (configuration not stated),5.87
10,COc1ccc(NC(=O)C2CCC(CNc3c(N4CCCCC4)c(=O)c3=O)CC2)c(OC)c1 (configuration not stated),1.5
11,O=S(=O)(NCCc1csc(-c2ccccc2)n1)c1cccnc1,4.16
12,O=[N+]([O-])C(=c1ccc2c(c1)N1C3=C(CCCC3)CC3CCCCC31N=2)[N+](=O)[O-] (configuration not stated),-9.85
13,O=C(C[n+]1cc(-c2ccc(Cl)c(Cl)c2)n2c1CCC2)c1cccs1,2.29
14,COc1cccc(CNn2cn[nH]c2=S)c1OCc1ccccc1,-3.37
15,Cc1ccc(NNC(=O)C2CCC2)cc1C,-0.66
16,CCCNc1c(N)c(=O)c1=O,-3
17,CC(C)N(C(=O)CSc1nc(COc2ccccc2)nc2ccccc12)C(C)C,-5.31
18,O=C(Cc1ccccc1Cl)N1CCN(c2ccccn2)CC1,-5.39
19,O=C(c1ccc(=O)oc1)N1CCC(C(O)(c2ccccc2)c2ccccc2)CC1,7.4
20,CCOC(=O)c1ccccc1NC(=S)N1CCC(C(N)=O)CC1,-16.5
21,COC(=O)CC1=NN(c2ccccc2)C(=O)C1,-13
22,COc1ccc2[nH]c(=S)cc(C)c2c1,1.84
23,COc1ccc(NS(=O)(=O)c2ccc(N3CCOCC3)c(NC(=O)c3ccccc3Br)c2)cc1,-4.87
24,CC(NC(=S)Nc1ccccc1)C(c1cccs1)N1CCOCC1 (configuration not stated),3.55
25,O=C(COC(=O)/C=C/c1ccc2c(c1)OCO2)NC1CCS(=O)(=O)C1 (configuration not stated),-0.46
26,O=S(=O)(NCc1ccco1)c1cnc(Cl)c(Cl)c1,11.4
27,O=C(Nc1cccnc1)c1cc([N+](=O)[O-])ccc1Cl,-16
